Among all 96,000 compounds or so, about 100 (0.1%) were called active.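 The calls were made as follows: active = displacement above 50% at 20 µM plus a fluorescence interference ratio under 1.5; inactive = the rest.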 This excerpt belongs to a sample that is enriched for actives. Measured potencies and affinities stand elsewhere.
Molecular target: Bcl-2-like protein 10 (Homo sapiens) (UniProt Q9HD36)
Experiment: displacers of TR3 peptide from Bcl-B, primary screen, selectivity assay for Bfl-1 inhibitor project, biochemical, fluorescence polarization, FITC-TR3 peptide (AID 748);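 also: plate controls were wells without compound for no effect and wells lacking Bcl-B protein for full effect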
Details: FP displacement of FITC-TR3 peptide from Bcl-B; at 20 µM; hits give high values

displacement, inactive:
C=CCn1c(=O)c2ccccc2n2c(SCc3cc(=O)n4ccsc4n3)nnc12 6.2%, O=C(O)c1cccc(N2CCCC2)c1 -2.4%, Cc1cc(C)nc(/N=C(\N)C2=C(O)CC(C)(C)CC2=O)n1 -12.3%, COc1c(/C=N/Nc2ccc([N+](=O)[O-])cc2[N+](=O)[O-])c(C)nn1-c1ccccc1 -2.4%, CCOC(=O)C1C(C#N)=C(N)OC(C)=C1c1ccncc1 (configuration not stated) 11.4%, Cc1cc(NC(=O)COC(=O)C2CCN(S(=O)(=O)c3cccc(Cl)c3Cl)CC2)no1 1.9%, CCn1c(SCC(=O)c2ccc(O)c(O)c2)nnc1-c1ccccc1 15.8%, Cc1cc(C)nc(Nc2ccc(C(=O)O)cc2)n1 1.7%, c1csc(Cn2c(-c3cccs3)nc3ccccc32)c1 -27.7%, CN1CCN(CCCNC(=O)C2CCN(c3nnc(-n4cccc4)s3)CC2)CC1 8.6%, COc1ccc(C(C)=O)c2c(O)cccc12 -7%, CCc1nnc(NC(=O)C(=O)NCCOC(=O)c2ccccc2Cl)s1 -14.4%, c1coc(CNc2c3c(nc4ccccc24)CCC3)c1 26.6%, Cc1ccc(S(=O)(=O)Cc2ccc(C(=O)N3CCCC3)o2)cc1 -6.7%, CCS(=O)(=O)N1CCN(c2cccc(C)c2C)CC1 4.1%, CCOC(=O)C1CCN(Cc2nc3ccccc3c(=O)n2-c2ccc(F)cc2)CC1 -6.2%, Cc1cc(C)cc(CC2CC(=O)N(c3ccc(Cl)cn3)C2=O)c1 (configuration not stated) -1%, Cc1ccc(CSCCNC(=O)c2ccc(N(C)S(=O)(=O)c3ccccc3)cc2)cc1 0%, CCSc1nc(N)c2c3c(sc2n1)CN(C)CC3 1.8%, O=C(CCS(=O)(=O)c1ccc(Br)cc1)N1CCN(Cc2ccccc2)CC1 -5%, CS(=O)(=O)N(Cc1ccc(C(=O)Nc2ccccc2Sc2ccccc2)cc1)c1ccccc1 -11.2%, CC1(C)OC(=O)C(=CNn2cnc3ccccc3c2=O)C(=O)O1 -2.6%, CCCCOc1ccc(C(=O)Nc2ccc(N3CCN(C)CC3)cc2)cc1 -3.7%, CCn1c(SCC(=O)c2ccc(O)c(O)c2)nnc1-c1ccc(C)cc1 33%, Cc1nc(=S)n(-c2ccccc2)[nH]1 -1.7%, Cc1ccc(S(=O)(=O)N2CCCC2)cc1C(=O)O 27.9%, COc1ccc(C2=Nn3c(nnc3-c3ccco3)SC2)cc1 0.6%, COc1ccccc1-c1nnc(NC(=O)C(C)SC2=NCCS2)s1 (configuration not stated) -10.4%, CC(=O)N1N=C(c2ccc3nccnc3c2)CC1c1ccccc1 (configuration not stated) 6%, Cc1ccc(NC(=O)CCn2nc(C)cc2C)c(C)c1 -5%, c1coc(-c2nc(-c3ccco3)c(-c3ccco3)nc2-c2ccco2)c1 43.1%, Cc1cc(C(F)F)n2ncc(C(=O)N3CCC(C(N)=O)CC3)c2n1 10.5%, COC(=O)c1cc(C(=O)OC)n(Cc2ccc(F)cc2)n1 -10.3%, CN=CC1=C(O)c2ccccc2C1=O -13.3%, C=CCN1C(=O)/C(=C2/Sc3ccccc3N2C)SC1=Nc1ccccc1C -13%, CCCC(=O)N1CCN(c2ccc(NC(=O)c3ccc(OCC)c([N+](=O)[O-])c3)cc2)CC1 -1.6%, COc1ccc(OCCCC(=O)NC(C)c2ccccc2)cc1 (configuration not stated) 3.5%, Cc1ccc(S(=O)(=O)NC(=O)c2cc(C)n(CCCN3CCOCC3)c2C)cc1 8.5%, CC(CC(=O)c1cccs1)CC(=O)c1cccs1 -2.6%, Brc1ccc(-c2cn3c(n2)CCc2ccc4cccnc4c2-3)cc1 1%, CCOc1ccccc1N(CC(=O)NC(C)(C)C)C(=O)Cn1nnc(-c2ccc(C)o2)n1 -3.4%, Cc1cccc(C(=O)NNC2=C(C(=O)C(F)(F)F)CCC2)c1O 10.3%, Cc1ccccc1Oc1ccc(S(=O)(=O)NCCC(=O)O)cc1 0.5%, C/C(N)=C(/C#N)C(=O)CSc1nc2ccc(C)cc2[nH]1 8.9%, CC(C)CC(C(=O)Nn1cnnc1)N1C(=O)c2ccccc2C1=O (configuration not stated) -8.4%, Clc1ccc2nc(CN3CCCCCC3)cn2c1 -3.6%, Cc1ccc(S(=O)(=O)NCC(=O)OC(C)C(=O)Nc2ncc(Cl)cc2Cl)cc1 (configuration not stated) -1.5%, c1ccc(-c2cn3c(n2)CCc2ccc4cccnc4c2-3)cc1 -7.4%, Cc1cc(C)nc(Nc2ccc(N3CCOCC3)cc2)n1 37.9%, CN(C)S(=O)(=O)N(CC(=O)NCc1ccccc1)c1ccccc1 7.3%, C/C(N)=C(/C#N)C(=O)COC(=O)CSc1ccc2ccccc2c1 -15.4%, CC1CN(S(=O)(=O)c2cccc(C(=O)OCc3cc(=O)oc4cc(O)ccc34)c2)CC(C)O1 (configuration not stated) 16.7%, Cc1ccc2cc(C3C(C#N)=C(N)Oc4c3ccc3cccnc43)c(=O)[nH]c2c1 (configuration not stated) 5.4%, O=C(COC(=O)C12CC3CC(CC(C3)C1)C2)Nc1ncc(Cl)cc1Cl 31.8%, CC(C)Nc1nnc(SCC(=O)Nc2ccc(F)cc2)s1 1.5%, COc1ccc(CC(=O)OCC(=O)Nc2ncc(Cl)cc2Cl)cc1OC 3%, O=C(NCN1CCN(c2ccccc2F)CC1)c1cccnc1 -3.4%, Clc1cccc(/C=N\Nc2nccs2)c1 -14.4%, CCC(=O)Nc1ccc2nc(SCC(=O)N3CCCC3)sc2c1 5.1%, Cc1c(N(C(=O)c2cc(=O)[nH]c3ccccc23)C(C)C)c(=O)n(-c2ccccc2)n1C -10%, CC1(C)CC(NC(=O)c2coc(=O)c(Br)c2)CC(C)(C)N1 6.4%, CCCOc1ccc(Cc2nn3c(=O)/c(=C/c4ccco4)sc3nc2=O)cc1 -5.7%
